In PubChem BioAssay AID504334 (NMMLSC, 2011):
Several values for one entry are separate records, joined by “and”; a condition that tells them apart may be missing. Identical values can stand only once. A number with no mark means an inactive call.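 Rule for the calls: active = response relative to DMSO over 150%; inconclusive = yeast strain with under 70 recorded events; inactive = the rest.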

Assay: AGP1-GFP expression modulators, hit retest, confirmation, cell-based, flow cytometry, S. cerevisiae, cherry pick set 3 (AID 504334);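 note: median GFP fluorescence per well by flow cytometry over the all cells gate; ratio of sample to mean DMSO control signal so DMSO = 100% not 0%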
Settings: S. cerevisiae AGP1-GFP strain, 3 h, at 10 µM, hits give high values

Row | SMILES | percent response vs DMSO
1 | CC1=CN2C(=N)/C(=C/c3ccco3)C(=O)N=C2S1 | 97.1%
2 | COCC(C)NC(=O)CCS(=O)(=O)c1nc(-c2ccc(OC)cc2)cc(C(F)(F)F)n1 (centres undefined) | 98.4% and 101%
3 | OCc1ccnc2c(O)cccc12 | 100%
4 | FC(F)Oc1cccc2cccnc12 | 96.4%
